The results in this text go back to the OligoGym collection.
Also: reference of the scale not given here.

The first experiment has as its target SSR4. The experiment can be described thus: pooled miR-30 sensor sort-seq; sequence = guide strand. The following applies: shRNA.
TCTCAGTGGAAATGACAGCGTC gave a sensor-assay potency score (higher = more potent) of -0.63. TAACCTCATAGGTGCCTGCGTG came in with a sensor-assay potency score (higher = more potent) of -0.73. On the same count and under the same terms, the value for AATCTAACCTCATAGGTGCCTG was -0.709; that for TAGTAGGAAGGGGTGATCTGGG was -0.671; that for TCGAGTGACAGGGAATTGTTTT was -0.927. The sequence AAGAATCTAACCTCATAGGTGC registered a sensor-assay potency score (higher = more potent) of 0.237.

Sequence TAGATCACAAGGCCGATCGCCG gave a sensor-assay potency score (higher = more potent) of -0.829. Sequence TCAGAAGTGGTGTAGTAGGAAG displayed a sensor-assay potency score (higher = more potent) of -1.28. TATTCCTCTGAGCCTTCCTGAG displayed a sensor-assay potency score (higher = more potent) of -1.63. Regarding AAGTAGTAGATCACAAGGCCGA, the sensor-assay potency score (higher = more potent) was -0.597.

In another experiment the target is SSTR1. The experiment is described as above. The following applies: shRNA.
In the case of TAGATGACCATAGAGTTCCCAC, the sensor-assay potency score (higher = more potent) was -0.705.

In turn, TTTAGGATGTAGATGTTGGTGG displayed a sensor-assay potency score (higher = more potent) of -0.196.

In turn, TAAATTTGTATCCTCTTAGAAG gave a sensor-assay potency score (higher = more potent) of -1.31. Consider TATCATTTATGTATTATCCTAA, for which the sensor-assay potency score (higher = more potent) was -0.0617. The sequence TGAGTTGTTAATGAGTTCGTGA gave a sensor-assay potency score (higher = more potent) of -0.0506.

For TAAGGTGATCTTGCGCTCCGAG, the sensor-assay potency score (higher = more potent) turned out to be 0.115. The same measure, in the same setting: the value for TTCAATAGTGATTTTAACCATT was -0.629. Turning to TTAGATCTTTCTCAAGTCCAAC, the sensor-assay potency score (higher = more potent) was -1.71. On to TTGGTCTTTGAAAACGCGCAGT, for which the sensor-assay potency score (higher = more potent) is -0.784. Turning to TTTTGAGATACACTGGAGCAGG, the sensor-assay potency score (higher = more potent) is -0.72. In turn, TAAACAAGAAAATAACTTCTTA yielded a sensor-assay potency score (higher = more potent) of -0.323. TTGGAAGTCTTCCACACTGTAG: the sensor-assay potency score (higher = more potent) is -0.86.

Another experiment deals with SSU72. The experiment is described as above. Particulars: shRNA.
Turning to TAGAGTTCTTTGTCTTTCCTAA, the sensor-assay potency score (higher = more potent) was -0.0441. In turn, ATAAACATTGGGCTTGTCGGGA had a sensor-assay potency score (higher = more potent) of -0.564. Regarding TCGTTCTCCATGTCTTCCGTGT, the sensor-assay potency score (higher = more potent) was -0.416. The same measure, in the same setting: the value for TTTGAAATCATAAACATTGGGC was 0.0382. TTTCCTAAGAAGATCATTGTAC registered a sensor-assay potency score (higher = more potent) of 0.179. In the case of AAGAAGATCATTGTACATCTGG, the sensor-assay potency score (higher = more potent) was found to be 0.705.

In turn, AACTTTGTAATCAATATCCTGC yielded a sensor-assay potency score (higher = more potent) of 0.0512. As to TTCTGGAATCTTTCTGGCCGGG, the sensor-assay potency score (higher = more potent) was -0.713.

ATGAACAACAGGAAGCTCCAGA had a sensor-assay potency score (higher = more potent) of -0.247. Still for that read-out and setting: the value for TTGTACATCTGGTCATATGTGG was 0.225; that for TCATACACTCTCTCTTCGCAAG was -1.24; that for TAAACATTGGGCTTGTCGGGAG was -0.587.

The target in another experiment is SSX3. The description is as above. The following applies: shRNA.
Sequence TTTGTATCTTCTCTGGTATTTG came in with a sensor-assay potency score (higher = more potent) of -1.22.

As to TAACAGAATGACACACTTCAAG, the sensor-assay potency score (higher = more potent) is -1.11. Still for that read-out and setting: the value for TTGTATCTTCTCTGGTATTTGA was -1.1; that for TATTACGCATGAAAGATGGGAG was 0.05. Still for that read-out and setting: under TTGAACCTGATTCCCACGGTTA stands -0.528. TTCTCCGAGACTTTCATCTTTT registered a sensor-assay potency score (higher = more potent) of -0.696.
